# Test results as given in PubChem BioAssay (Tox21).
# Values joined by “and” are separate entries in the source; they are usually repeats but may differ in a detail not shown here. Equal values may be shown once. Records with an inconclusive call do not appear. Where a call stands in place of a potency, no number is given. Active and inactive are the calls of the source. The call rests on the fitted dose curve; in most records, active means well fitted cell-killing curve with a large enough effect in the repeat runs; inconclusive means weak or mixed curves, or effect the other way; inactive means flat fitted curve, though single readings scatter.
# Columns and labels:
# [1] = cAMP Responsive Elements (CRE) small molecule antagonists, cell-based qHTS assay: qHTS cell viability counter screen (AID 2060913); further: nearly all actives have a fitted effect of over 40% in size
# Procedure, shortened: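 CRE-bla HEK293T cells (2,000/well, 18 h) given compound plus NKH477 0.25 uM final for 3 h at 37C; viability counter-screen by CellTiter-Glo luminescence in same wells after 30 min.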
# [2] = cAMP Responsive Elements (CRE) small molecule agonists, cell-based qHTS assay: qHTS cell viability counter screen (AID 2060914); further: nearly all actives have a fitted effect of over 50% in size
# Procedure, shortened: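 Luminescence read-out (CellTiter-Glo, 30 min RT) of ATP-based viability in CRE-bla HEK 293T cells, run in the same wells as the β-lactamase reporter assay after 3 h compound treatment at 37 °C.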
# Potency means the concentration at half of the fitted maximal effect.
Structure (SMILES),Potency [1],Potency [2]
COC(=O)c1ccccc1S(=O)(=O)NC(=O)Nc1nc(C)cc(C)n1,inactive,inactive
NCCCNCCCN,inactive,inactive
N#Cc1c2ccccc2cc2ccccc12,inactive,inactive
c1ccc(NNc2ccccc2)cc1,inactive,inactive
CC[N+]1(C)CCCC(OC(=O)C(O)(c2ccccc2)c2ccccc2)C1 (stereo unspecified),inactive,inactive
CCC(Br)(CC)C(=O)NC(N)=O,inactive,inactive
Nc1cnn(-c2ccccc2)c(=O)c1Cl,inactive,inactive
CCOP(=S)(OCC)Oc1nc(Cl)c(Cl)cc1Cl,inactive,inactive
COP(=O)(OC)SCn1c(=O)oc2cc(Cl)cnc21,inactive,inactive
C=C(C)C(=O)OCCCCOC(=O)C(=C)C,inactive,inactive
BrCCCBr,inactive,inactive
O=C(O)c1cc[c]([Hg][Cl])cc1,inactive,inactive
CNC(=O)N(C)c1nc2ccccc2s1,inactive,inactive
CCCCn1cc[n+](C)c1C,inactive,inactive
COc1cc(C=O)cc2c1[C@H](COC(N)=O)[C@]1(OC(C)=O)ON2C[C@H]2[C@@H]1N2C(C)=O,inactive,inactive
Brc1ccccc1,inactive,inactive
CC(=O)NNc1ccccc1,inactive,inactive
CCCSC(=O)N(CCC)CCC,inactive,inactive
CC(C)[C@@H](C(=O)O[C@@H](C#N)c1cccc(Oc2ccccc2)c1)c1ccc(Cl)cc1,inactive,inactive
CC(=O)/C=C/c1ccc2c(c1)OCO2,inactive,inactive
O=P(Oc1ccccc1)(Oc1ccccc1)Oc1ccccc1,inactive,inactive
COc1nc(NC(C)C)nc(NC(C)C)n1,inactive,inactive
COP(=S)(Oc1cc(Cl)c(Br)cc1Cl)c1ccccc1 (stereo unspecified),inactive,inactive
O=S(=O)(c1ccccc1)c1ccccc1,inactive,inactive
CC1(C)C(C=C(Cl)Cl)C1C(=O)OC(C#N)c1cccc(Oc2ccccc2)c1 (stereo unspecified),inactive,inactive
COc1cc(N)c(Cl)cc1C(=O)NC1CN2CCC1CC2 (stereo unspecified),inactive,inactive
CCc1cnc(C2=NC(C)(C(C)C)C(=O)N2)c(C(=O)O)c1 (stereo unspecified),inactive,inactive

Structure (SMILES),Potency [1],Potency [2]
CCCCCCCC[N+](C)(CCCCCCCC)CCCCCCCC,8.62 µM (active) and 48.6 µM (active),19.3 µM (active) and 30.6 µM (active)
CCCOC(=O)c1ccccc1C(=O)OCCC,inactive,inactive
S=C(SSC(=S)N1CCCCC1)N1CCCCC1,inactive,inactive
CCCCCCCCCCCCCN1CC(C)OC(C)C1 (stereo unspecified),inactive,inactive
CN(C)[C@@H]1C(=O)C(C(N)=O)=C(O)[C@@]2(O)C(=O)C3=C(O)c4c(O)cccc4[C@@](C)(O)[C@H]3C[C@@H]12,inactive,inactive
CCN(CC)C(=S)[S-].CCN(CC)C(=S)[S-].[Zn+2],6.8 µM (active),19.2 µM (active)
CSc1nc(NC(C)C)nc(NC(C)C)n1,inactive,inactive
Oc1c(Br)cc(Br)cc1Br,inactive,inactive
CCCCSP(=O)(SCCCC)SCCCC,inactive,inactive
O=CC=O,inactive,inactive
CCOC(=O)c1ccccc1C(=O)OCC,inactive,inactive
COC(=O)/C=C(\C)OP(=O)(OC)OC,inactive,inactive
O=S1(=O)OC(c2cc(Br)c(O)c(Br)c2)(c2cc(Br)c(O)c(Br)c2)c2ccccc21,inactive,inactive
C=CC(=O)OC,inactive,inactive
CCCN(CCCl)c1c([N+](=O)[O-])cc(C(F)(F)F)cc1[N+](=O)[O-],inactive,inactive
O=C(N[C@H]1CN2CCC1CC2)c1ccc2c(c1)OCCO2,inactive,inactive
CC(O)CCl (stereo unspecified),inactive,inactive
C=CC(=C)C,inactive,inactive
CCCN,inactive,inactive
CCCCCCCCCCCC(=O)O,inactive,inactive
Nc1ncn[nH]1,inactive,inactive
Nc1ccc([As](=O)(O)O)cc1,inactive,inactive
CC(C)O.CC(C)O.OCCN(CCO)CCO.OCCN(CCO)CCO.[Ti],inactive,inactive
O=c1[nH]c2ccccc2n1C1CCN(CCCC(c2ccc(F)cc2)c2ccc(F)cc2)CC1,inactive,inactive
Nc1c(Oc2ccccc2)cc(O)c2c1C(=O)c1ccccc1C2=O,inactive,inactive
O=C(O)c1cc(Oc2ccc(C(F)(F)F)cc2Cl)ccc1[N+](=O)[O-],inactive,inactive
